# Compound activity deposited in PubChem by several laboratories.
# This is a sample that favours compounds with a hit; in the whole collection about 1.9% have one here.
# EP2 antag: EP2 receptor (human) inhibition; P43116; C6 glioma cells expressing human EP2, cAMP TR-FRET; cells stimulated with saturating PGE2; inhibition, % at 25 µM; hit rate 0.52% among 260,000; AID 1422;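 active = percent inhibition above 40 after rounding to a whole number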;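 note: rat C6 glioma host cells with rolipram phosphodiesterase inhibitor present; the protocol text gives 20 µM as final concentration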
# S1P3 antag: blocks the human S1P3 receptor. hit rate 0.27% among 170,000. AID 485. CHO S1P3 NFAT-BLA reporter, FRET fluorescence, antagonist mode. inhibition, % at 4.98 µM;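 active = inhibition above the plate cutoff, the mean inhibition of test wells on that plate plus 3 SD, cut at about 28% in these data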;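 note: cells challenged with S1P at its EC80 of 0.8 µM; blue over green emission ratio from cleaved BLA substrate after 4 h stimulation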
# EP2 mod: modulates human prostaglandin E2 receptor EP2 signaling; hit rate 0.83% among 260,000; EP2-expressing cells, cAMP HTRF FRET, PGE2 co-stimulation; induction, % at 25 µM; AID 940;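 active = compounds whose cAMP rise, as percent of the full-agonist control response, exceeds 60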;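 note: rat C6 glioma line stably carrying human EP2 under a CMV promoter; the protocol text gives 20 µM as final concentration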
# S1P4 agonist: activates the human S1P4 receptor. S1P4-expressing cell line, agonist reporter assay. activation, % at 4.98 µM. hit rate 0.35% among 220,000. O95977; in the data active = activation above about 11%
# Target sequence (O95977 whole entry, looked up): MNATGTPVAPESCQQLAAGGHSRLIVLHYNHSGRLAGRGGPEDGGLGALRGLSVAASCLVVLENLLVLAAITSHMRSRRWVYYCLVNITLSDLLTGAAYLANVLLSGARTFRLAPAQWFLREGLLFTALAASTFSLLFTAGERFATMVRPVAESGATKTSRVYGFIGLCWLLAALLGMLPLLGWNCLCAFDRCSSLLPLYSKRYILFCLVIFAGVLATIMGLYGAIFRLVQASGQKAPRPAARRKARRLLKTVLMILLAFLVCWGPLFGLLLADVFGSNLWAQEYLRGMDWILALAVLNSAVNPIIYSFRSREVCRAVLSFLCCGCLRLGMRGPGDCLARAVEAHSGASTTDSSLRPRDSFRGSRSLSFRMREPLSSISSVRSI
# S1P4 antagonist: blocks the human S1P4 receptor; S1P4-expressing cells, antagonist mode, reporter read-out; inhibition, % at 4.98 µM; hit rate 0.26% among 220,000; AID 1510; in the data active = inhibition above about 29%
# Pf gametocyte: P. falciparum stage V gametocyte viability inhibition; inhibition, % at 10.9 µM; AID 743093; hit rate 0.065% among 150,000; P. falciparum stage V gametocytes, ATP luminescence, 24 h;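 active = inhibition above the mean plus 3 SD of compounds within the control limits, set per campaign, cut at about 38% in these data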
# EP2 cAMP induct: EP2 receptor cAMP induction, counter-screens negative; C6 glioma EP2 cells, cAMP HTRF induction; plus low (about EC15) PGE2 agonist; hit rate 47% among 1,300; AID 1080; calls only at 20 µM (by protocol); shares compounds with EP2 mod;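 active = cAMP induction above 50% in the main assay while under 30% in all four parallel counter assays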;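 note: rat C6 glioma cells stably expressing human EP2 receptor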
# Hits are given with their value; - = inactive; . = no result shown; + = active, no number; ! = a repeat was not active.
SMILES,EP2 antag,S1P3 antag,EP2 mod,S1P4 agonist,S1P4 antagonist,Pf gametocyte,EP2 cAMP induct
CCOc1ccccc1NC(=O)CSc1ncnc2c1oc1ccccc12,-,-,-,-,-,.,.
Nc1nc(SCc2ccc([N+](=O)[O-])cc2)c2ncn([C@@H]3O[C@H](CO)[C@H](O)C3O)c2n1 (stereo partly drawn),-,.,-,.,.,.,.
CCCCSC1=N/C(=C/c2ccsc2)C(=O)N1c1ccccc1,-,-,-,-,-,-,.
COC1(C)CC2C(CC1OC(=O)c1cc([N+](=O)[O-])cc([N+](=O)[O-])c1)C2(C)C (stereo not drawn),-,-,72,-,-,-,+
O=C(Cn1c(-c2cccs2)cc2cccnc21)N1CCCC1,-,.,-,.,.,.,.
Cc1nn(CC(=O)N2CCc3ccccc3C2)c(=O)c2cc3ccsc3n12,.,.,-,.,.,.,.
COc1cc2c(cc1OC)CN(c1ccc(-c3ccccc3OC)nn1)CC2,-,-,65!,-,-,.,-
Cc1scc(-c2n[nH]c(=S)n2Cc2ccccc2)c1C,-,-,-,-,-,.,-
CCCSc1ncnc2c1oc1ccccc12,-,-,66,-,-,.,-
Cn1ccnc1Sc1cccc2c1C(=O)c1ccccc1C2=O,-,.,-,.,.,.,.
COc1ccc(C2(C(=O)NC(C)c3nc(-c4cccnc4)n[nH]3)CC2)cc1 (stereo not drawn),-,.,-,.,.,.,.
O=C(O)c1cccc2c1C(=O)c1ccccc1C2=O,-,-,-,-,-,-,.
COc1ccc(N=N/C(=C\O)C(=O)c2cccs2)cc1,-,-,67,-,-,-,-
CN(C)c1ccc(/C=C(/C(=O)c2ccc(Cl)cc2Cl)n2cncn2)cc1,-,-,-,-,-,.,.
O=S1(=O)CCN(Cc2cccc(Cl)c2)CC1,-,.,86,-,-,-,-
COc1ccc2c(COC(=O)c3n[nH]c4ccccc34)cc(=O)oc2c1,-,.,75,-,-,.,-
O=C(O)CSc1cc(-c2ccccc2)nc2ccccc12,-,.,67,.,.,.,-
Cc1ccc(-c2cc(C(=O)O)c3cc(Br)ccc3n2)o1,-,-,-,-,-,.,.
CCOC(=O)c1ccc2nc(C(F)(F)F)[nH]c(=O)c2c1,-,-,73,-,-,-,-
CCc1nnc(NC(=O)CCN2C(=O)/C(=C/c3cccs3)SC2=S)s1,-,.,-,.,.,.,.
Clc1ccccc1Cn1c(/C=C/c2ccco2)nc2ccccc21,-,-,71,-,-,.,-
COc1ccc(N=Nc2nc(-c3ccccc3)c(-c3ccccc3)[nH]2)cc1,-,-,-,-,-,-,.
CCOC(=O)CC(=O)CSc1nc2c(C)c(C)ccc2cc1CC,-,.,-,.,.,.,.
CCCc1cc(C(=O)OC)c(NC(=O)c2cc(C)on2)s1,-,.,-,-,-,.,+
Cc1ccc(C)n1-c1ccc(N(C)C)cc1,-,-,66,-,-,-,-
SMILES,EP2 antag,S1P3 antag,EP2 mod,S1P4 agonist,S1P4 antagonist,Pf gametocyte,EP2 cAMP induct
Cc1cccc2sc(NNC(=O)C3COc4ccccc4O3)nc12 (stereo not drawn),-,-,-,-,-,.,.
CC(C)c1nc(Cl)c(C#N)c2c1CSC(C)(C)C2,-,-,73,-,-,.,+
COc1ccc(CCN(Cc2nc3ccccc3c(=O)[nH]2)C(=O)C2CCC2)cc1,-,.,-,.,.,.,.
COc1ccc(C2NC(=O)NC(C)=C2C(=O)OC(C)C)c(OC)c1 (stereo not drawn),-,.,-,.,.,.,.
COc1cc(OC)c2c(OC)c(-c3ccc4c(c3)OCO4)c(=O)oc2c1,-,.,62,.,.,.,-
Cc1ccc(O)c(N=Cc2cc(Cc3ccccc3)cc([N+](=O)[O-])c2O)c1,-,-,69,-,-,-,-
Cc1c(NC(=O)Nc2ccccc2Cl)c(=O)n(-c2ccccc2)n1C,-,-,-,-,-,-,.
C/C(=N\N=C(c1ccccc1)c1ccccc1)c1ccco1,-,-,81,-,-,.,+
CC(C(=O)Nc1ccccc1-c1ccccc1)n1nc(-c2cccs2)cc(N)c1=O (stereo not drawn),-,.,-,.,.,.,.
CCN1CCN(C(=O)c2cccc(F)c2)CC1,-,.,-,.,.,.,.
O=C(Nc1ccccc1)Nc1cc(Cl)cc(Cl)c1,-,.,-,-,-,.,.
Cc1cc(C)nc(/N=C(\N)Nc2ccc([N+](=O)[O-])cc2)n1,-,-,-,-,-,-,.
Cc1cccc(C(=O)c2cnc3ccccc3c2-c2ccccc2)c1,-,.,90,-,-,.,+
O=S(=O)(c1ccc(Cl)nc1)N1CCN(Cc2ccc3c(c2)OCO3)CC1,-,.,-,-,-,.,.
COc1ccc(C)cc1NC(=O)CSc1nc(C)nc2sc(C)c(C)c12,-,.,-,.,.,.,.
CC(C)=CCC/C(C)=C/CC/C(C)=C/CSc1ccccc1C(=O)O,-,.,73,.,.,.,-
c1ccc(Oc2nc3ccccc3n3cccc23)cc1,-,.,65,-,-,.,-
NS(=O)(=O)c1ccc(NC(=O)c2ccc(-c3ccc(Cl)c(Cl)c3)o2)cc1,-,.,-,.,.,.,.
Cc1cc(C)nc(SCc2nnc(SCC#N)n2-c2cccc(Cl)c2)n1,-,-,-,-,-,-,-
CCC(=O)Nc1cccc(NC(=O)CSc2nc(C3CCCCC3)nc3ccccc23)c1,-,.,-,.,.,.,.
N#CC1=C(S)N(c2ccccc2)C2(CCCCC2)NC1=O,-,-,71,-,-,-,-
CN(Cc1cccs1)c1nc(-c2cccnc2)nc2ccccc12,-,-,74,-,-,-,+
COc1ccccc1-c1ccc(NC2CCCC2)nn1,-,.,-,-,-,.,.
C=CCn1c(=O)c2c3c(sc2n2c(Nc4ccc(OC)cc4)nnc12)CCCC3,-,-,75,-,-,.,+
O=c1[nH]c2cc3c(cc2cc1CN(CCO)C(=S)NCc1ccco1)OCCO3,-,.,-,.,.,.,.
SMILES,EP2 antag,S1P3 antag,EP2 mod,S1P4 agonist,S1P4 antagonist,Pf gametocyte,EP2 cAMP induct
O=C(CSc1ncnc2c1oc1ccccc12)Nc1ccccc1F,-,-,76,-,-,.,-
CCOC(=O)c1c(NC(=O)CN2C(=O)NC3(CCCCCC3)C2=O)sc(C)c1-c1ccc(C)cc1,-,-,68,-,-,-,+
O=[N+]([O-])c1ccc(-c2nnc(-c3ccccc3)c(NCCCO)n2)cc1,-,-,-,-,-,.,.
CCOC(=O)N1CCC(=C2c3ccc(Cl)cc3CCc3cccnc32)CC1,-,-,-,-,-,.,-
CCc1cc2cccc(C)c2nc1SCC(=O)Nc1ccc(OC)cc1OC,-,.,-,.,.,.,.
CCc1c(-c2n[nH]c(=S)n2Cc2ccccc2)csc1C,-,-,-,-,-,-,-
S=c1[nH]nc(-c2ccc3ccccc3n2)n1Cc1ccccc1,-,-,74,-,-,-,-
Cc1cc(C)n(-c2cccc(CN3CCC(O)(c4ccccc4F)CC3)c2)n1,-,.,-,.,.,.,.
COc1cc(N2CCOCC2)c(OC)cc1CN1CCC(O)(c2ccccc2)C1 (stereo not drawn),-,.,-,.,.,.,.
Nc1n[nH]c2c1C1(CCCCC1)Cc1ccccc1-2,-,-,74,-,-,.,+
O=c1[nH]ncc2c3ccccc3n(Cc3cccc(Cl)c3)c12,-,-,-,-,-,-,-
